This is a sample that favours compounds with a hit; in the whole collection about 18% have one here.
TDP1 cell noCPT: qHTS for Inhibitors of human tyrosyl-DNA phosphodiesterase 1 (TDP1): qHTS in cells in absence of CPT | Potency, µM (doses to about 46.2 µM), actives largely listed as inhibitors | DT40 Tdp1-/- hTDP1 cells, no CPT, ATP luminescence, 48 h | 420,000 tested, 15% active; also: nearly all actives have a fitted effect of over 55% in size
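Cells were dispensed at 400 per well, compounds added by pin tool, plates incubated ≥48 hr at 37 °C, then CellTiter-Glo added for 30 min at room temperature before luminescence reading. Line: DT40 Tdp1-/- complemented with hTDP1; camptothecin omitted.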
IL1B secr inh: inflammasome signaling inhibition, IL-1 beta readout; THP-1 LPS/ATP IL-1B secretion, AlphaLISA, 16 h; active compounds read low; activity change, % at 57.5 µM; 360,000 tested, 4.7% active; in the data active = activity change below about -50%; inconclusive = mostly about -30% to -49%
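Secreted IL-1B measured by AlphaLISA bead assay after 16 h compound exposure of THP-1 cells; compounds (final up to 57.5 uM) added 1 h before LPS (250 ng/mL) and ATP (1.25 mM) stimulation; lower signal means less secretion.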
RORgamma inh: ROR gamma (mouse) transcription inhibition | P51450 | 310,000 tested, 5.4% active | Potency, µM (series often up to 53.6 µM), hits mostly inhibitors | AID 2551 | Drosophila S2 Gal4-RORgamma UAS-luciferase reporter, 20 h; also: nearly all actives have a fitted effect of over 60% in size
Target sequence (P51450 whole entry, looked up, the tested form may be a part): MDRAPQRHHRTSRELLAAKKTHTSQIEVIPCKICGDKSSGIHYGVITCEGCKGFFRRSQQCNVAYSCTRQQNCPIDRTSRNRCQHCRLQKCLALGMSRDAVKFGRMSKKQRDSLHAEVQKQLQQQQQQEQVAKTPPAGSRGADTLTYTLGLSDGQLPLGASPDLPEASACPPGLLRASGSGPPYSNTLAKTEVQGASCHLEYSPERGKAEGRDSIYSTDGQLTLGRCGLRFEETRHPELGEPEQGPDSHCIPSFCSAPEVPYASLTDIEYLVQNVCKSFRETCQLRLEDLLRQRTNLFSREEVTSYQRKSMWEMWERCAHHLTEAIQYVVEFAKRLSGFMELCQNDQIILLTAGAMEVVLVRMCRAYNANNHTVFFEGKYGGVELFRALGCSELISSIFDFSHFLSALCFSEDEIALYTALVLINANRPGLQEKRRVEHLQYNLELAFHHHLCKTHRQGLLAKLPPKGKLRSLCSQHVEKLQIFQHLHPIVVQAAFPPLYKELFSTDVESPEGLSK
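Drosophila S2 cells stably expressing Gal4-DBD/mouse RORγ fusion under metallothionein promoter plus UAS-luciferase; compound 1 h, then 700 uM CuSO4 induction for 20 h at ambient temperature; inhibition read as reduced luminescence.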
DT40 TDP1 CPT: growth inhibition of DT40 Tdp1-/-;hTDP1 cells with camptothecin (screen for TDP1 inhibitors); chicken DT40 Tdp1-/-;hTDP1 cells + 20 nM CPT, ATP luminescence, 48 h; Potency, µM (titrated, usually from 46.2 µM), hits mostly inhibitors; 420,000 tested, 12% active; also: nearly all actives have a fitted effect of over 55% in size
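Cell growth measured by CellTiter-Glo luminescence after a minimum 48 h, 37 C compound exposure with 20 nM CPT in Tdp1-knockout DT40 cells stably expressing hTDP1, seeded 400/well; qHTS titration format.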
VP16 counter: counter-screen for ROR gamma inhibitors: Gal4-VP16 reporter; Potency, µM (highest dose often 53.6 µM), hits mostly inhibitors; 310,000 tested, 3.5% active; AID 2546; Drosophila S2 Gal4-VP16 UAS-luciferase, luminescence, 20 h;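 also: Gal4-VP16 expression switched on by copper sulfate through the metallothionein promoter; nearly all actives have a fitted effect of over 50% in size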
LDHA block: blocks human lactate dehydrogenase A. P00338. purified LDHA, NADH/diaphorase-resazurin fluorescence; active compounds read low. activity change, % (values are at about 110 or 230 µM). 480,000 tested, 0.15% active. AID 1347041; in the data active = activity change below about -30%; inconclusive = mostly about -25% to -30%
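Remaining NADH was detected by diaphorase (0.133 mg/mL) converting 37 µM resazurin to fluorescent resorufin, read at 0 and 20 minutes. The preceding 5-minute room-temperature reaction used 2 nM LDHA, 0.2 mM sodium pyruvate and 0.06 mM NADH at pH 7.4.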
A number is an active result; . = inactive; ? = inconclusive; / = not tested or not shown. Unless noted, calls follow the shape of the dose curve; as a rule, active = well fitted curve in the direction sought with a large enough effect; inconclusive = small, poorly fitted or top-dose-only effect, or another doubt; inactive = no such curve, though single readings can be large; an effect the other way counts as inactive or inconclusive.

SMILES	TDP1 cell noCPT	IL1B secr inh	RORgamma inh	DT40 TDP1 CPT	VP16 counter	LDHA block
COc1ccc(C(=O)Nc2ccc3ccccc3n2)c(OC)c1OC	?	-76	8.9µM	?	10µM	.
CCOC(=O)C1CCN(C(=O)C2CCN(S(=O)(=O)c3c(C)noc3/C=C/c3ccc(C)cc3)CC2)CC1	5.2µM	/	/	?	/	.
Cc1ccccc1C(=O)N1CCN(c2ccc(NC(=O)c3ccc4c(c3)OCO4)cc2)CC1	13µM	-131.5	?	13µM	.	.
Cc1nn(Cc2ccc(C(=O)Nc3nccs3)cc2)c(C)c1Cl	?	.	13µM	.	?	.
COCCNC(=O)c1cc2c(c(-c3cccc(-c4cc5ccccc5o4)c3)n1)[C@H](CCO)N(S(=O)C(C)(C)C)C2 (stereo partly specified)	23µM	.	/	?	/	.
CCOc1ccc2nc(N3CCC(C(=O)N4CCN(c5ncccn5)CC4)CC3)sc2c1	?	.	.	?	.	.
Cc1ccc2nc(/C(C#N)=C/c3ccc(-c4cccc([N+](=O)[O-])c4)o3)[nH]c2c1	?	.	?	?	?	.
COc1ccc(C=C(C(C)=O)C(C)=O)cc1OC	?	.	.	?	.	.
CC1=C(C(=O)N(C(C)C)C(C)C)CC(CC(=O)NC(c2ccccc2)c2ccccc2)C(=O)N1CCC1=CCCCC1 (stereo unspecified)	18µM	?	/	26µM	/	.
CCOC(=O)c1c(C)[nH]c(C)c1S(=O)(=O)N(C)CC(=O)Nc1cccc(C(C)=O)c1	/	/	/	/	/	.
COc1ccc(/C=C(\NC(=O)c2ccccc2)C(=O)N/N=C/c2ccncc2)cc1	.	.	.	.	.	.
COC(=O)c1c(NC(=O)COc2ccccc2Cl)sc2c1CCC(C(C)(C)C)C2 (stereo unspecified)	.	/	/	.	/	.
CC(=O)C1=C(C)NC(SCC(=O)c2ccc(Cl)c(Cl)c2)=C(C#N)C1c1ccco1 (stereo unspecified)	?	-57	?	?	.	.
S=C(NC1CCCC1)NC1CC1	.	.	13µM	.	?	.
CCOc1cc(C=O)ccc1OS(=O)(=O)c1ccc(NC(C)=O)cc1	18µM	.	.	?	.	.
COc1ccc(/C=C(\NC(=O)c2ccccc2)C(=O)N/N=C/c2cccnc2)cc1	.	.	?	.	.	.
CCc1ccccc1NC(=O)c1cc([N+](=O)[O-])ccc1N1CCOCC1	.	.	.	.	.	.
Cc1ccc(CNC(=O)CSc2c3c(nc4cc(Cl)ccc24)CCCC3)o1	?	-67.6	.	?	.	.
CCNC(=S)N1CCc2ccccc2C1	.	.	.	.	.	.
O=C(NC1CCCCC1)c1ccc(CSc2nc3cccnc3n2Cc2ccc(F)cc2)cc1	13µM	/	/	?	/	.
Cc1ccc2nc(SCc3nc(-c4ccccc4C)no3)[nH]c2c1	13µM	/	/	18.4µM	/	.
Cc1cc(Cl)ccc1NC(=S)N1CCN(C(=O)C2CCCO2)CC1 (stereo unspecified)	.	.	.	.	?	.
Cc1cccc(NC(=O)c2cccc(NC(=O)c3ccccc3)c2)n1	?	.	.	4.1µM	.	.
CCN1C(=O)COc2ccc(-c3nc(NC(=O)c4cccnc4)sc3C)cc21	/	/	/	/	/	.
Cc1cc(=O)oc2ccc(OCC(=O)N(Cc3ccc(F)cc3)Cc3ccco3)cc12	?	-61.7	?	23.1µM	?	.
SMILES	TDP1 cell noCPT	IL1B secr inh	RORgamma inh	DT40 TDP1 CPT	VP16 counter	LDHA block
COc1ccc(OCC(=O)N2N=C(C)CC2(O)C(F)(F)F)cc1 (stereo unspecified)	.	.	6.3µM	.	?	.
CCCCCCCCN1[C@@H](CC(=O)OCC)c2cc(F)ccc2S1(=O)=O	?	.	/	?	/	.
O=C(CSc1cn(CC(=O)N2CCCCC2)c2ccccc12)NCc1ccccc1	?	/	/	?	/	.
COc1ccc(NC(=O)n2ncc3c(C)cccc32)cc1OC	?	?	1.1µM	?	?	.
CCN1C(=O)/C(=C2\C=Cc3ccccc3N2CC)SC1=S	18.4µM	.	.	14.6µM	.	.
Cc1cccnc1Nc1ncnc(N)c1[N+](=O)[O-]	.	.	.	.	.	.
CCCn1c(Nc2nc3ccccc3n2C)nc2ccccc21	?	-99	.	.	.	.
CCc1ccccc1Nc1nn2c(=O)c3ccc(C(=O)NC4CCC(C)CC4)cc3nc2s1 (stereo unspecified)	16µM	/	/	?	/	.
Cc1cc(C)cc(OCC(=O)N(Cc2ccc(Cl)cc2)CC2CCCO2)c1 (stereo unspecified)	?	/	/	?	/	.
COc1ccc(CNc2ncnc3ccc(-c4cccc(C#N)c4)cc23)c(OC)c1	26µM	/	.	?	.	/
O=C(NC1=NCCS1)c1cc(-c2ccc(F)cc2)nc2ccccc12	?	-73	10µM	?	11µM	.
NC(=O)CSc1nnc(-c2cc3ccccc3o2)n1Cc1ccccc1	.	.	?	.	.	.
Cc1ccc(Cl)cc1NC(=O)NC1(c2ccccc2)CCC1	/	/	/	/	/	.
COc1ccc(C(=O)N2CCCC2(C#N)c2ccccc2)cc1[N+](=O)[O-] (stereo unspecified)	10.3µM	.	?	18.4µM	.	.
CC(=O)Nc1sc2c(c1-c1ccc(N3CCN(C)CC3)cc1)CCNC2	/	/	/	/	/	.
CCc1ccc(C2C=C(c3ccccc3)Nc3nnnn32)cc1 (stereo unspecified)	/	/	/	/	/	.
COc1ccc(OC)c(COC(=O)c2cc([N+](=O)[O-])ccc2N2CCOCC2)c1	4.11µM	.	/	7.31µM	/	.
O=C1NC(Cc2ccccc2)C(=O)Nc2ccc(Br)cc21 (stereo unspecified)	?	.	.	.	.	.
CCOC(=O)c1c(NC(=S)NC(=O)c2cnn(CC)c2)sc2c1CCC(C)C2 (stereo unspecified)	?	.	11µM	?	.	.
CCn1c(CN2CCCCC2)nc2cc(NC(=O)c3cccc([N+](=O)[O-])c3)ccc21	23µM	/	/	18µM	/	.
CC(=O)Nc1ccc(OCC(O)Cn2c(C)nc3ccccc32)cc1 (stereo unspecified)	?	.	?	?	7.9µM	.
Cc1nnc2n1CC(Nc1ncc(C(F)(F)F)cc1Cl)CC2 (stereo unspecified)	/	/	/	/	/	.
Cc1ccc(NCc2n[nH]c(=S)n2-c2ccccc2)c(C)c1	.	.	1.78µM	.	?	.
COc1ccc(C(=O)N2CCN(c3cccc(Cl)c3)CC2)cc1S(=O)(=O)NC1CC1	15µM	.	/	15µM	/	.
COc1ccccc1-c1csc(C(C)(O)c2cccc(F)c2)n1 (stereo unspecified)	16µM	.	/	13µM	/	.
SMILES	TDP1 cell noCPT	IL1B secr inh	RORgamma inh	DT40 TDP1 CPT	VP16 counter	LDHA block
COC(=O)c1cc(N)ccc1N1CCOCC1	/	/	/	/	/	.
COc1cccc(-c2nn(C)c3sc(C(=O)N4CCN(c5cccc(C)c5)C(C)C4)cc23)c1 (stereo unspecified)	23µM	/	/	21µM	/	.
COCC(C)NC(=O)Cc1ccc(Cl)cc1 (stereo unspecified)	.	.	.	.	.	.
Cc1ccc(N2CCN(C(=O)c3c4c(nc5ccccc35)C(=O)N(C3CCCCC3)C4)CC2)c(C)c1	10.3µM	/	/	9.2µM	/	.
CC1CCN(CC(=O)NC(c2cccs2)C(C)C)CC1 (stereo unspecified)	/	/	/	/	/	.
CC(=O)N(c1cccc(C)c1)c1nc(COc2ccccc2C(N)=O)cs1	/	/	/	/	/	.

Assay outcomes (PubChem BioAssay)
